Assay outcomes (PubChem)
Pf growth 96h = Primary qHTS for delayed death inhibitors of the malarial parasite plastid, 96 hour incubation; P. falciparum luciferase reporter growth, 96 h; Potency, µM (doses to about 28.7 µM), usual class: inhibitors; hit rate 6.9% among 320,000
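Luminescence readout: decreased luciferase signal marks inhibited growth of reporter-expressing P. falciparum in infected red cells (2% hematocrit, 0.05% parasitemia final), exposed to compound two generations (96 h, 37 C, 5% CO2).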
Pf growth 48h = Primary qHTS for delayed death inhibitors of the malarial parasite plastid, 48 hour incubation. hit rate 5.9% among 310,000. Potency, µM (doses to about 28.7 µM), actives largely listed as inhibitors. P. falciparum luciferase growth in erythrocytes, 48 h
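Luminescence readout; reporter = integrated firefly luciferase in P. falciparum. RBC culture at 2% hematocrit, 0.1% parasitemia final, 37 C/5% CO2; decreased signal taken as growth inhibition.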
Shiga inhibitor = A qHTS for Small Molecule Inhibitors of Shiga Toxin; Vero cells, Shiga toxin protein synthesis inhibition reporter; inhibition, % at 38.7 µM; hit rate 9.2% among 290,000; AID 2315, 2010; in the data active means inhibition mostly above about 28%, no sharp cut-off; inactive means mostly below about 43%
Cycloheximide cs = Cycloheximide Counterscreen for Small Molecule Inhibitors of Shiga Toxin. cell reporter, cycloheximide protein synthesis inhibition counterscreen. max response, %. hit rate 12% among 300,000; in the data active means max response mostly above about 13%, no sharp cut-off; inactive means mostly below about 14%; further: read at 38.3 µM for the half of the compounds with a filed dose
Hits are given with their value; - = inactive; ? = inconclusive; . = no result given; + = active, no number; [ ] = remark or other dose. The list is not random: actives were taken first. Their share in the collection is about 21%. Unless noted, the call rests on the fitted dose curve; in most records, active means well fitted inhibition curve with a large enough effect; inconclusive means small, poorly fitted or top-dose-only effect, or another doubt; inactive means no such curve, though single readings can be large or run the other way.

SMILES | Pf growth 96h | Pf growth 48h | Shiga inhibitor | Cycloheximide cs
O=C(CN1CCN(Cc2ccccc2)C1=O)NCCCN1CCOCC1 | 2.9µM | . | - | -
CN(C)C=NC(=O)c1cc(C(=O)c2ccc(Cl)cc2)c[nH]1 | - | - | - | -
O=C(COc1ccc(/C=N/NC(=O)c2cc3ccccc3o2)cc1Br)Nc1ccccc1 | ? | - | 112 | 53
Cc1ccc(/C=N/n2cc(-c3ccccc3)[nH]c2=S)s1 | ? | ? | 108 | 39
CC(=O)N1N=C(c2ccco2)CC1c1ccco1 (stereo not given) | - | - | - | -
O=C(C1CC(=O)N(c2ccccc2)C1)N1CCN(c2ccc(F)cc2)CC1 (stereo not given) | - | - | - | -
CCN(CC)C(=O)c1ccc(NC(=O)Nc2ccccc2F)cc1 | - | - | - | 16
O=C(Nc1ccc(Oc2ccccc2)nc1)C1CCCCN1Cc1ccc(O)cc1 (stereo not given) | ? | ? | - | 20
CC1CCCCC12NC(=O)N(CC(=O)Nc1sc3c(c1C(N)=O)CCC3)C2=O (stereo not given) | 10.4µM | . | - | -
NC(=O)CC(NC(=O)Cc1ccc(Cl)cc1)c1ccc(N2CCC(Cc3ccccc3)CC2)c([N+](=O)[O-])c1 (stereo not given) | ? | - | - | -
Cc1ccccc1-n1c(SCC(=O)N2CCOCC2)nc(O)c(Cc2ccccc2)c1=O | - | - | - | -
COc1cccc(CNC23CC4CC(CC(C4)C2)C3)c1OCc1ccccc1 | - | 10.4µM | - | -
CCOc1ccc(S(=O)(=O)N2CCCC(C(=O)N3CCN(CC)CC3)C2)cc1Cl (stereo not given) | - | - | - | -
O=C(Cc1ccccc1)Nc1nc(-c2cccc([N+](=O)[O-])c2)cs1 | ? | - | - | -
O=C(NC1CCCC1)c1ccc([N+](=O)[O-])s1 | 10µM | - | - | -
Cc1cccc(NC(=O)c2ccc(OCc3c(C)noc3C)cc2)n1 | - | ? | . | .
Cc1ccccc1CN1CCC(n2nccc2NC(=O)c2cccnc2)CC1 | 9.3µM | ? | - | -
Cc1noc(C)c1CN(C(=S)NC(C)C)c1ccccc1 | - | - | - | -
COCCN(CCOC)S(=O)(=O)c1ccc(NC(=O)c2cnccn2)cc1 | - | 8.28µM | - | -
CCn1cc(C(=O)NCCC(C)C)c(=O)c2cc(F)c(N3CCN(C(=O)c4ccco4)CC3)cc21 | 2.3µM | ? | - | -
Cc1ccc(NC(=O)C(C)OC(=O)CCN=C2NS(=O)(=O)c3ccccc32)cc1 (stereo not given) | - | - | . | .
Fc1ccc(N/N=C/C=C/c2ccccc2)c(F)c1 | ? | - | 34.3 | 32.3
CCOc1ccc(NC(=S)C(C#N)=C2N(C)c3ccccc3N2C)cc1 | ? | - | - | -
COc1ccc(C(CNC(=O)c2ccc3c(c2)OCCO3)N(C)C)cc1 (stereo not given) | - | - | - | -
COc1ccc(Cc2nc3ccc(C(=O)NC(C)c4cn(C)nc4C)cc3o2)cc1 (stereo not given) | - | - | - | -
SMILES | Pf growth 96h | Pf growth 48h | Shiga inhibitor | Cycloheximide cs
O=C(NC(=S)Nc1ccc(N2CCOCC2)cc1)c1ccc2c(c1)OCCO2 | - | - | 61 | 42
O=C(CSc1nnc(-c2ccc(Br)o2)n1Cc1ccccc1)c1ccccc1F | ? | 9.3µM | - | -
COc1cccc(NC(=O)CN(C)C(=O)c2c(C)nn(Cc3ccc(C)cc3)c2Cl)c1 | - | ? | . | .
COc1ccc(O)c(-c2cc(-c3cccs3)[nH]n2)c1 | ? | ? | 155 | 43
CCN(CC)c1ccc(NC(=O)Nc2ccccc2)cc1 | - | ? | 58 | 48
Cn1c(SC2=CS(=O)(=O)c3ccccc32)nc2ccccc21 | -[5.75 µM] | 5.2µM | - | -
CSc1cccc(NC(=O)c2nnn(Cc3ccccc3)c2N)c1 | - | 9.3µM | - | -
CCCCCn1ccc(=N)cc1 | 1.5µM | 4.1µM | - | -
Oc1cccc(/C=N/N2CCN(C3c4ccccc4-c4ccccc43)CC2)c1 | - | - | - | -
O=C(NC(=S)Nc1ccccc1)c1ccc(-c2ccccc2)cc1 | - | - | - | -
N#CC1(c2ccc(NC(=O)c3ccccc3)cc2)CCCC1 | - | - | 135 | 47
CCCCCCN1C=CC(=C/C=C(\C#N)C(=O)OCC)C=C1 | 13µM | 10µM | - | -
CCCCCN=Cc1c(C)[nH]n(-c2nc3ccccc3s2)c1=O | - | - | - | 16.4
COCCN(C(=O)COC(=O)Cc1coc2cc3c(cc12)CCC3)c1c(N)n(Cc2ccccc2)c(=O)[nH]c1=O | - | - | . | .
COc1ccc(C2=NOC(Cn3nc(C(=O)O)cc3-c3ccccc3)C2)cc1 (stereo not given) | - | - | - | -
COc1cc(/C=N/NC(=S)NC(C)C)ccc1OCC(=O)Nc1c(C)cc(C)cc1C | 13µM | 12µM | - | -
CC(=O)Oc1ccc2cc(-c3ccccc3)c(=O)oc2c1 | - | - | 53 | 34
CCN(CC(=O)Nc1ccccc1C(F)(F)F)C(=O)C1CC(=O)N(Cc2ccccc2)C1 (stereo not given) | - | ? | . | .
Cc1c(NC(=O)c2c(N)sc3c2CCCC3)c(=O)n(-c2ccccc2)n1C | - | - | - | -
O=C(N/N=C\c1cc(Cl)ccc1O)c1ccc(S(=O)(=O)N2CCCCC2)cc1 | 2.9µM | 2.6µM | - | -
Cc1nc(NC(=O)CSc2nnc(-c3ccc4c(c3)OCO4)o2)c(Cl)cc1Cl | - | - | + | 18.6
O=c1[nH]ncc(N/N=C/c2ccccc2)c1Cl | . | - | - | -
CC(C)C(NC(=O)Nc1ccccc1)C(=O)Nc1cccc(S(=O)(=O)N(C)C)c1 (stereo not given) | - | ? | - | -
CC(=O)Oc1ccc2nc(/C=C/c3ccccc3)oc(=O)c2c1 | ? | - | . | -
CCCOc1ccc(C(O)(CCN2CCCCC2)c2ccccc2OC)cc1 (stereo not given) | - | - | - | -
SMILES | Pf growth 96h | Pf growth 48h | Shiga inhibitor | Cycloheximide cs
COc1ccc(S(=O)(=O)NC2CCSc3ccccc32)cc1OC (stereo not given) | - | - | - | -
Cc1cc(N2CCN(c3ccccc3)CC2)nc2ccccc12 | - | - | - | -
COc1ccc(O)c(-c2cc(-c3ccccc3Cl)[nH]n2)c1 | - | ? | 33 | 26
Nc1n[nH]c(-c2ccccc2[N+](=O)[O-])n1 | - | - | - | -
Cc1nc2c(-c3ccccc3)cnn2c(N)c1-c1ccccc1 | - | - | - | -
N#Cc1ccccc1NC(=O)c1ccc2c(Cl)c3c(nc2c1)CCCC3 | - | ? | 90.6 | 53.0
Cc1ccc(S(C)(=O)=O)cc1C(=O)OCC(=O)N1CCCC1=O | - | - | . | .
Nc1nc(SCC(=O)Nc2ccc(OCc3ccccc3)cc2)n[nH]1 | - | - | 58 | 28
COc1ccc(Br)cc1C(=O)Nc1ccc(O)cc1 | . | - | 41 | 17
O=C(CSc1ccc(Br)cc1)Nc1ccccc1Oc1ccccc1 | ? | - | - | -
Fc1ccccc1COc1ccc(-c2nnn(Cc3ccccc3F)n2)cc1 | . | . | - | -
Cc1ccc(S(=O)(=O)NC(CCC(N)=O)C(=O)NCc2ccc3c(c2)OCO3)c(C)c1 (stereo not given) | - | - | . | .
Cc1cc(NC(=O)C2CCCCC2C(=O)O)ccc1NC(=O)c1ccccc1 (stereo not given) | - | - | - | -
Cc1cc(C(=O)Nc2nc3ccc(S(C)(=O)=O)cc3s2)c(C)o1 | - | - | 30 | 16
COc1cc(CC(=O)NCC2CCCCC2)cc(OC)c1OC | - | - | - | -
O=C(N/N=C/c1ccc(OC(F)F)cc1)c1ccc(CSc2nc3ccccc3[nH]2)cc1 | 13µM | - | - | -
